# Measured values taken from PubChem BioAssay AID818 (SRMLSC, 2007).
# Hit rate of the full screen: of about 140,000 compounds, about 2,100 (1.5%) were called active. The sample as a whole holds a higher share of actives than the screen did. Unmarked numbers belong to inactive results.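 The calls were made as follows: active = viability at or under a set limit, the compound median less 4 SD (cut at about 6% in these data); inactive = the rest.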
# Experiment: primary screen for suppressors of beta-catenin knockout HCT116 cell growth, colon tumor, human (AID 818);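 also: 0% = Hyamine 1622 control at 20 µM and 100% = untreated cell control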
# Conditions: CellTiter-Glo, 60 h, at 10 µM, stronger effect = lower value
row,Compound,viability
1,COc1ccccc1N1CCN(C(=O)CN(Cc2ccc(Cl)cc2)S(C)(=O)=O)CC1,68.4%
2,CCc1ccc2c(c1)C1(NN=C(c3ccccc3)S1)C(=O)N2 (stereo unspecified),4.17% (active)
3,O=C(COc1ccc(/C=N/NC(=O)c2ccc(O)cc2)cc1)Nc1ccc([N+](=O)[O-])cc1,64.3%
4,Cn1cc([N+](=O)[O-])c(C(=O)Nc2cnn(Cc3ccc(F)cc3)c2)n1,8.14%
5,O=C(Nc1ccccc1)/C(=C/c1ccc([N+](=O)[O-])cc1)NC(=O)c1ccccc1,87.1%
6,COC(=O)c1ccc(C(=O)OC)c(NC(=S)N2CCN(c3cc(Cl)ccc3C)CC2)c1,92.1%
7,COc1ccc(-c2cc(C(F)(F)F)nc(SCC(=O)Nc3ccc4c(c3)OCO4)n2)cc1OC,91.6%
8,CCCCN1C(=O)c2ccc(C(=O)Nc3ccc(S(=O)(=O)N(C)C)cc3)cc2C1=O,93.3%
9,Cc1ccc(-c2nnc(-c3ccc(NC(=O)c4cccs4)cc3)o2)cc1,2.05% (active)
10,C/C(=N\NC(=O)Cc1ccc(Cl)cc1)c1ccccn1,4.96% (active)
11,C=C1c2cc(CC)ccc2NC(=O)N1c1ccc(C)cc1,98.3%
12,O=C(Nc1ccc2c(c1)OCCO2)c1ccncc1,100%
13,O=C(/C=C/c1ccc(Cl)cc1Cl)NCc1ccco1,102%
14,Nc1c(C(=O)NCc2ccccc2)nnn1Cc1cccc(Cl)c1,25.6%
15,CC1=C(C)CC(C(=O)NNC(=O)c2csc3c2CCC(C(C)(C)C)C3)C(C(=O)O)C1 (stereo unspecified),95.9%
16,COc1ccc(C/C(C)=N/NC(=O)c2ccncc2)cc1,91.1%
17,O=C(Nc1c2c(nc3ccccc13)CCCC2)c1ccccc1Br,83.6%
18,CCOc1ccc(Br)cc1S(=O)(=O)Nc1cccc(S(=O)(=O)N(CC)CC)c1,96.4%
19,COc1ccc(-n2c(=S)[nH]c3sc4c(c3c2=O)CCc2ccccc2-4)cc1,81%
20,C=CCNC(=O)/C=C/c1ccc(C(C)C)cc1,90.7%
21,COc1ccc(S(=O)(=O)Nc2ccc(O)c(Sc3nc4ccccc4s3)c2)cc1,82.2%
22,CCn1c(/C=C/c2ccc([N+](=O)[O-])o2)nc2ccccc2c1=O,2.56% (active)
23,CC(C[N+](C)(C)C)OC(N)=O (stereo unspecified),1.28% (active)
24,CC(C)(C)c1ccc(C(=O)CSc2ncn[nH]2)cc1,94.5%

row,Compound,viability
1,OC(CNCC1CCCO1)Cn1c2ccc(Br)cc2c2cc(Br)ccc21 (stereo unspecified),1.48% (active)
2,O=C(Nc1ccccc1F)c1ccccc1-c1ccc(C(F)(F)F)cc1,77.4%
3,O=C(Cn1c(-c2ccccn2)nc2ccccc21)NCCN1CCOCC1,98.8%
4,CCCCC(C(=O)OCC(=O)c1ccc(OC)cc1)N1C(=O)c2ccccc2C1=O (stereo unspecified),103%
5,Cc1csc(NC(=O)CN2CCCCCC2)n1,93.4%
6,Cc1ccc(C)c(NC(CC(=O)c2ccccc2)C(=O)OCC(=O)c2cccs2)c1 (stereo unspecified),86.5%
7,Cc1ccc(-c2nc3c(cnn3-c3ccccc3)c(=O)o2)cc1,95.4%
8,Cc1ccc(S(=O)(=O)c2ccc(Cl)cc2)cc1S(=O)(=O)NC(C(=O)O)C(C)C (stereo unspecified),97.6%
9,Cc1coc2c(O)cc3c(c12)OC1(N2CCCCC2)C(=O)NCCCC31 (stereo unspecified),2.34% (active)
10,COc1ccccc1N1CCN(C(=O)C(=O)N/N=C/c2ccccc2F)CC1,104%
11,CC1=C(C)CC(C(=O)NNC(=O)c2ccccc2O)C(C(=O)O)C1 (stereo unspecified),5.74% (active)
12,CCC(CC)C(=O)N1CC(=O)Nc2ccc(Br)cc2C1c1ccccc1 (stereo unspecified),80.3%
13,CCC(=O)Nc1ccc(C(=O)Nc2ccc3c(c2)C(=O)N(CC2CCCO2)C3=O)cc1 (stereo unspecified),93.3%
14,O=C1CCCCC(=O)c2ccccc2N1,101%
15,COc1ccc(O[C@H]2C=C[C@@H](c3ccccc3)O[C@@H]2CO/N=C/C[C@@H]2C=C[C@H](OC(C)=O)[C@@H](COC(C)=O)O2)cc1,88.8%
16,O=C(/C(=C/c1cccc(Cl)c1)c1nc2ccccc2[nH]1)c1ccccc1,1.3% (active)
17,Cc1ccccc1C(CC(=O)c1cccs1)C(C#N)C#N (stereo unspecified),2.37% (active)
18,CCOC(=O)c1c(C)[nH]c2c1-c1ccccc1C(=O)C2=O,1.06% (active)
19,CCOc1cc(N2CCOCC2)c(OCC)cc1NC(=O)COC(=O)[C@H](Cc1c[nH]c2ccccc12)NC(C)=O,87.2%
20,COc1ccc(Nc2cc(C)nc(-n3nc(C)cc3C)n2)cc1,15.2%
21,COc1ccc(C2=NN(C(=O)c3cccnc3)C(c3ccccc3)C2)cc1 (stereo unspecified),100%
22,COc1ccc(CN2CN(C(C)C)CSC2=S)cc1,5.75% (active)
23,Cn1c(C(=O)NCCN2CCc3ccccc3C2)cc2c(=O)[nH]c3ccccc3c21,87.4%
24,COc1ccc(/C=C(/NC(=O)c2ccc(C)cc2)c2nc3ccccc3[nH]2)cc1OC,87.3%

row,Compound,viability
1,Cc1ccc(/C=N/NC(=O)COc2ccccc2-c2ccccc2)cc1,13.9%
2,O=C1NC(=Nc2ccc(Cl)cc2)SC1Cc1cccc(Cl)c1Cl (stereo unspecified),101%
3,CCSc1nc(C)nc2c1oc1ccccc12,95.4%
4,CN(C)S(=O)(=O)c1cccc(NC(=S)N/N=C/C(=O)c2ccccc2)c1,6.06% (active)
5,CCC(=O)/C=C1\Sc2ccccc2N1CC,89%
6,COC(=O)c1sccc1NC(=O)COc1ccc(Cl)cc1,68.7%
7,Cc1cc(Br)ccc1NC(=O)C1CCCO1 (stereo unspecified),96.2%
8,Cc1csc(NC(=S)Nc2cccc(Cl)c2)n1,26.5%
9,CCOc1ccc(NC(=S)N2CCC(N(C)CC3CCCO3)CC2)cc1 (stereo unspecified),96.9%
10,CN(CC(=O)Nc1ccc(S(=O)(=O)N2CCCC2)cc1)Cc1ccc(Cl)c(Cl)c1,65.4%
11,Oc1ccc(Cl)cc1/C=N/c1nc2ccccc2[nH]1,89.3%
12,CCCN1C(=O)C(Cc2nc3ccccc3c(=O)n2-c2ccccc2)c2cc(C)ccc21 (stereo unspecified),74.7%
13,CCOc1ccc(NC(=O)CCC(=O)n2nc(C)cc2C)cc1,96.2%
14,CCOC(=O)C1=C(C)NC(=S)NC1c1cccs1 (stereo unspecified),84.5%
15,Fc1ccc2c(c1)C(c1cccnc1)=NNC(c1cccs1)=N2,40.4%
16,CCOC(=O)NN1C(=O)c2ccccc2NC1c1cccc(O)c1 (stereo unspecified),106%
17,Cc1ccc2[nH]cc(CCNC(=O)c3ccc([N+](=O)[O-])cc3)c2c1,106%
18,Cc1ccc(Sc2ccncc2S(N)(=O)=O)cc1,87.3%
19,Cc1nc(-c2ccccc2)sc1C(=O)/C=C/c1ccccc1,4.4% (active)
20,S=C(NCc1ccc(Cl)cc1)NC12CC3CC(CC(C3)C1)C2,3.01% (active)
21,Cc1cccc(NC(=O)Cn2c(=O)n(Cc3ccccc3)c(=O)c3c(C)c(C)sc32)c1,77%
22,CCOC(=O)c1ccccc1NS(=O)(=O)c1ccc(OC)cc1,17.6%
23,Cc1nc(-c2ccc(NC(=O)c3cccs3)cc2)cs1,67%
24,CCOC(=O)c1cnc(-n2nc(C)cc2C)nc1-n1nc(C)cc1C,103%

row,Compound,viability
1,CCn1ncc(CNC(=O)C2(C)CC2(Br)Br)c1C (stereo unspecified),94.3%
2,COc1ccc(-n2c(C)cc(C(=O)CN3C(=O)NC4(CCc5ccccc54)C3=O)c2C)cc1 (stereo unspecified),70.1%
3,COc1ccc(C)cc1Nc1nc(-c2c(C)[nH]c3ccccc23)cs1,89.8%
4,CC(C)(C)NC(=O)C(=O)NCc1ccncc1,98.5%
5,N#C/C(=C(/O)COC(=O)COc1ccc(Cl)cc1)c1nc2ccccc2[nH]1,5.63% (active)
6,C/C(=N\Nc1ccc([N+](=O)[O-])cc1)c1ccc(-n2nncc2C(C)(C)C)cc1,97.1%
7,O=C(Nc1cc(N2CCOCC2)ncn1)NC1(C(F)(F)F)Oc2ccc(Cl)cc2O1 (stereo unspecified),76.8%
8,Cc1ccc(/C=N/NC(=O)C2=NNC(c3ccccc3)(c3ccccc3)C2)c(O)c1,4.68% (active)
9,CCC(C)C(=O)Nc1cc([N+](=O)[O-])ccc1Cl (stereo unspecified),96.4%
10,COc1ccc(NS(=O)(=O)c2ccc(NC(=S)NC(=O)/C=C/c3ccc(C)cc3)cc2)nn1,84.3%
11,CN=C1S/C(=C\c2ccc(Sc3ccc(Cl)cc3)o2)C(=O)N1C,96.9%
12,COc1cc2c(cc1O)[C@H](Cc1ccc(Oc3cc(C[C@@H]4NCCc5cc(OC)c(O)cc54)ccc3O)cc1)NCC2,55%
13,Cc1[nH]n(-c2ccccc2)c(=O)c1/C=N/NC(=O)c1ccoc1C,3.98% (active)
14,O=C(c1ccc(CSc2ccccc2)cc1)N1CCCCCC1,65.2%
15,N#CC1=C(N)Oc2c(sc3ccccc23)C1c1ccco1 (stereo unspecified),3.24% (active)
16,CCn1c(SCc2ccc(C)cc2)nnc1-c1nn(-c2ccccc2)ccc1=O,103%
17,COc1cc(/C=C2\SC(=S)N(Nc3ncc(C(F)(F)F)cc3Cl)C2=O)cc(OC)c1OC,109%
18,S=C1SCN(CCN2CCOCC2)CN1Cc1ccccc1,20.5%
19,N=C(N)SCc1cccc2ccccc12,79.3%
20,C/C(=N\NC(=O)Cc1ccc(F)cc1)c1ccc(F)cc1,99.1%
21,CCC(C)(C(=O)Nc1ccccc1C)N(C(=O)CNC(C)=O)c1ccc(C)cc1 (stereo unspecified),92.2%
22,Cc1ccc(/C=N\n2c(-c3ccccc3)n[nH]c2=S)s1,94.7%
23,C=CCn1c(CCNC(=O)c2cccs2)n[nH]c1=S,99.3%
24,CCOc1cc(/C=N/NC(=O)OC)ccc1OCCSc1ccc(Cl)cc1,93.9%
